Source: PubChem (several laboratories)
Compounds with a hit are over-represented: about 4.5% of the library has one in this group of screens.
Rtt109 HAT inh – C. albicans Rtt109 histone acetyltransferase inhibition. Q5AAJ8. purified Rtt109/Vps75, ThioGlo CoA-SH fluorescence, 4 h. inhibition, % at 34.9 µM. 330,000 compounds, 0.16% hits;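 active = inhibition of at least 50% in every replicate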
Target sequence (Q5AAJ8 whole entry, looked up): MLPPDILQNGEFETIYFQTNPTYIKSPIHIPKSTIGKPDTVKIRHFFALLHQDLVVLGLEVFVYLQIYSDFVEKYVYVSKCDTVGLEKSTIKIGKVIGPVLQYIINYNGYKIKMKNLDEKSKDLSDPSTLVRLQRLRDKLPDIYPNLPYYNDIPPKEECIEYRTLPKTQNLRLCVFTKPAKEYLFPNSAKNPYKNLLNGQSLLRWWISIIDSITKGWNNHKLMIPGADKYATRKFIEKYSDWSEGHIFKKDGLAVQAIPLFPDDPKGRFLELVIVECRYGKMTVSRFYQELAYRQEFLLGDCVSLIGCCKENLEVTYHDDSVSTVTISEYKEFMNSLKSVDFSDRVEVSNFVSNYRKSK
HDAC3 inh – blocks human histone deacetylase 3 | O15379 | recombinant HDAC3, fluorogenic peptide/trypsin coupled, fluorescence | inhibition, % at 8.3 µM | 320,000 compounds, 0.15% hits | AID 2718; in the data active = inhibition above about 26%, passing the limit was not always enough
Efflux pump mplx – inhibitors of Candida antifungal efflux pumps expressed in yeast. S. cerevisiae Candida pump triplex, Nile Red efflux. inhibition, % at 10 µM. 330,000 compounds, 0.44% hits;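 active = plate passing quality check with inhibition over a set limit, or well fluorescence over plate mean plus 4 SD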;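 also: Nile Red retained in pooled yeast measured as flow cytometry median fluorescence; higher means more Nile Red kept so more efflux inhibition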
Rce1 inh – blocks yeast Ras-converting enzyme. Q03530. yeast membranes, quenched prenylated peptide cleavage fluorescence. calls only. 290,000 compounds, 0.27% hits;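 active = fall in fluorescence gain of 50% or more versus controls, with final raw signal at or below 3038400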
GRK2 aptamer HTS – inhibitors of human GRK2 displacing RNA aptamer. P25098. bead flow cytometry, FAM-aptamer displacement from GRK2. inhibition of aptamer binding, % at 10 µM. 330,000 compounds, 0.59% hits. AID 488847;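 active = inhibition of aptamer binding above 40%, roughly 3 SD of noise, on plates passing a quality check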;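 also: median bead fluorescence of bound FAM aptamer so fluorescent compounds give negative values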
ALR H2O2 inh – blocks human ALR sulfhydryl oxidase activity | P55789 | purified ALR, DTT oxidation, H2O2 HRP-luminol luminescence | inhibition, % (concentration not given with the values) | 290,000 compounds, 3.8% hits | AID 485317;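 active = mean replicate inhibition above about 79%, with every replicate also reaching it, limit read from the data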
Target sequence (P55789 whole entry, looked up): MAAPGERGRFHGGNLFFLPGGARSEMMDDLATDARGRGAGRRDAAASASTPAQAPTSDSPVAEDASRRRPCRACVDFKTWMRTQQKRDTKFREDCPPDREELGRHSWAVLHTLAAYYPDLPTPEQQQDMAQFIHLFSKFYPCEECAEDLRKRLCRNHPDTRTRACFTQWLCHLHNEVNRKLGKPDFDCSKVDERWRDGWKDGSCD
GRK2 CP1 – human GRK2 inhibition confirmation, cherry pick 1; shares compounds with GRK2 aptamer HTS; aptamer displacement, % at 10 µM; bead-bound GRK2, FAM-aptamer displacement, flow cytometry; 2,000 compounds, 4% hits;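 active = aptamer displacement above 40%, near three times the noise of non-fluorescent compounds, on plates passing quality checks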;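 also: negative values mostly reflect intrinsic compound fluorescence rather than true enhancement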
Aptamer quench SP – quenches fluorescent RNA aptamer, GRK2 hit artifact; shares compounds with GRK2 aptamer HTS; Carboxyfluorescein RNA aptamer on beads, flow cytometry quenching; stronger effect = lower value; fluorescence response (% of DMSO), % at 10 µM; 2,000 tested, under 10 active; AID 504580;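 active = compounds that quench the bead-bound fluorescent RNA probe, cutting fluorescence to under half of the solvent control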;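 also: counterscreen run without GRK2 so only probe quenching by compound is measured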
GRK2 confirm 2 – human GRK2 inhibition confirmation, cherry pick 2; bead-bound GRK2, FAM-aptamer displacement, flow cytometry; inhibition of aptamer binding, % at 10 µM; shares compounds with GRK2 aptamer HTS; 360 tested, under 10 active; AID 504782;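 active = inhibition of aptamer binding above 40%, about triple the noise seen with nonglowing compounds, on plates passing quality control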;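 also: negative values mostly come from compounds that fluoresce themselves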
FAM quench SP – quenches fluorescent RNA aptamer, GRK2 hit artifact | shares compounds with GRK2 aptamer HTS | carboxyfluorescein RNA aptamer beads, flow cytometry quenching; stronger effect = lower value | fluorescence response vs DMSO, % at 10 µM | 360 tested, under 10 active | AID 588494;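 active = response vs DMSO under 50%, meaning signal dropped by over half, treated as fluorescence quencher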;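 also: labelled aptamer on streptavidin beads without GRK2 as a quench counter-screen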
Numbers stand for hits; . = inactive; / = no result shown.

SMILES | Rtt109 HAT inh | HDAC3 inh | Efflux pump mplx | Rce1 inh | GRK2 aptamer HTS | ALR H2O2 inh | GRK2 CP1 | Aptamer quench SP | others
CC(NC(=O)COC(=O)Cc1ccc(-c2ccccc2)cc1)c1ccccc1 (centres undefined) | . | . | . | . | . | . | . | 21.9
Cc1ccc(S(=O)(=O)NCCC(=O)Nc2nnc(C)s2)cc1 | . | / | . | . | 100.0 | / | . | .
COCC(=O)N1CCCC(C(=O)c2ccc(-c3ccccc3)c(F)c2)C1 (centres undefined) | . | . | . | . | . | . | / | /
CCOC(=O)CNC(=O)c1sc(NC(=O)c2ccccc2F)nc1C | . | . | . | . | 59.0 | . | . | .
CCOC(=O)c1ccccc1NC(=O)Cc1c(C(=O)O)n(C)c2ccccc12 | . | . | . | . | 50 | . | . | .
C=CCOc1ccc2ccccc2c1CNn1c(C)n[nH]c1=S | . | . | . | . | 78.0 | / | . | .
CCOc1ccc(CCNC(=O)c2ccc(S(=O)(=O)N3CCCC3)cc2)cc1OCC | . | . | . | . | . | . | / | /
CCOCCCN(C(=O)CNC(=O)c1ccco1)C(C(=O)NC1CCCC1)c1ccccc1C (centres undefined) | . | . | . | . | 56 | . | . | .
COc1cccc(C2c3[nH]c4ccccc4c3CCN2C(=O)c2ccccc2F)c1OC (centres undefined) | . | . | . | . | 50 | . | . | .
Cc1ccccc1OCC(=O)Nc1nnc(COc2ccccc2)s1 | . | . | . | . | . | . | / | /
Cc1nc2ccccc2n1CC(=O)c1ccccc1 | . | . | . | . | . | . | / | /
CSc1ccc(CN2CCN(C(C)C)C(CCO)C2)cc1 (centres undefined) | . | . | . | . | 91.0 | . | . | .
O=C1CC(c2ccccc2)CC(O)=C1C=Nc1ccc(Cl)cc1 (centres undefined) | . | . | . | . | . | . | / | /
CC1=C(C(N)=O)C(c2cccs2)n2ncnc2N1 (centres undefined) | . | . | . | . | . | . | / | /
Cc1oc2c(cc(NS(=O)(=O)c3ccc4c5c(cccc35)C(=O)N4)c3ccccc32)c1C(=O)OC(C)C | . | . | . | . | . | . | / | /
COc1ccc(CNc2ccc(C)c(C)c2)cc1 | . | . | . | . | . | . | / | /
Cc1ccc2nc(-c3ccc(NC(=O)CSCC(=O)O)cc3)sc2c1 | . | . | . | . | . | / | / | /
CCOc1ccc(N2CC(C(=O)NC3CCSC3=O)CC2=O)cc1 (centres undefined) | . | . | . | . | . | / | / | /
CCCn1c(CN2CCCCC2CC)nc2c1c(=O)n(C)c(=O)n2C (centres undefined) | . | / | . | . | 47 | . | . | .
Cc1cccc(OCC(=O)NNC(=O)c2ccc3nc[nH]c3c2)c1 | . | . | . | / | . | . | / | /
OCCN(Cc1ccccc1)CC1CC2C=CC1C2 (centres undefined) | . | . | . | . | 46 | . | . | .
COc1ccc(NCc2cccnc2)cc1 | . | . | . | . | . | . | / | /
O=C1CC[C@@H](C(=O)O)N1 | . | . | . | / | . | . | / | /
NC(=O)c1ccsc1NC(=O)COC(=O)c1ccc([N+](=O)[O-])o1 | . | . | . | / | 80 | . | . | .
Cc1cc(NC(=O)CSc2nc3c(c(=O)n2-c2ccccc2)SC(C)C3)no1 (centres undefined) | . | . | . | . | . | . | / | /
SMILES | Rtt109 HAT inh | HDAC3 inh | Efflux pump mplx | Rce1 inh | GRK2 aptamer HTS | ALR H2O2 inh | GRK2 CP1 | Aptamer quench SP | others
CCOc1ccc(C2=NNC(c3cccnc3)=Nc3ccc(OC)cc32)cc1 | . | . | . | . | 100.0 | . | . | .
CCOC(=O)C(=O)N/N=C/c1ccc(F)cc1 | . | . | . | . | . | . | / | /
COc1ccc(-n2c(SCC(=O)N/N=C(\C)c3cccnc3)nc3ccccc3c2=O)cc1 | / | . | . | . | . | . | / | /
Cc1ccccc1NC(=O)CSc1nc2c(c(=O)n(C)c(=O)n2C)n1C | . | . | . | . | . | . | / | /
O=C1NC(c2ccccc2)N=C2Oc3ccccc3C=C12 (centres undefined) | . | / | / | / | / | / | / | /
CCC1CC(C(=O)Nc2ccccc2)C(=O)O1 (centres undefined) | . | . | . | . | 69.0 | . | . | .
Cc1cc(C)cc(NC(=S)/C(=C(\[O-])c2ccc(Cl)cc2Cl)[n+]2ccc(C(C)(C)C)cc2)c1 | . | . | . | . | 41.0 | . | . | .
N#CCCN(C(=S)Nc1ccc(S(=O)(=O)N2CCOCC2)cc1)c1ccccc1F | . | / | / | / | / | / | / | /
Cc1cc(=O)[nH]c(SCc2cccc(Br)c2)n1 | . | . | . | . | . | . | / | /
Cc1cc(C)n(/N=C/c2c[nH]c3ccccc23)c(=O)c1C#N | . | . | . | . | 65 | . | . | .
O=C1c2ccc([N+](=O)[O-])cc2C(=O)N1Cc1cccnc1 | . | . | . | . | . | / | / | /
CC1CCN(S(=O)(=O)c2ccc3c(c2)N(CC(=O)NCCN2C(C)CCCC2C)C(=O)CS3)CC1 (centres undefined) | . | . | . | . | . | . | / | /
CCN1/C(=C2\C(=O)N(C)C(=S)N2C)C=Cc2ccccc21 | . | . | . | . | . | . | / | /
CC1(C)CC(NC(=S)Nc2ccc(S(N)(=O)=O)cc2)CC(C)(C)N1 | . | . | . | . | 72 | . | . | .
COc1ccccc1OCCC(=O)Nc1cccc(S(=O)(=O)N2CCOCC2)c1 | . | . | . | / | 97 | . | . | .
C=C(C)CSc1nc2sc3c(c2c(=O)n1-c1ccc(C)cc1)CCN(C)C3 | . | / | / | . | / | / | . | .
CCOC(CNc1ncnc2sc(-c3ccccc3)cc12)OCC | . | . | . | . | 48 | 97 | . | .
CC(C)Oc1cccc(C(=O)C2CCCN(Cc3cnc(N4CCOCC4)s3)C2)c1 (centres undefined) | . | . | . | . | 53.0 | . | . | .
COc1ccccc1S(=O)(=O)Cc1ccc(C(=O)NC(C)c2ccc3c(c2)OCCO3)o1 (centres undefined) | . | . | . | . | . | . | . | .
C[C@]12c3[nH]c4ccccc4c3CCN1C(=O)C(CC(=O)NCCCn1ccnc1)C[C@@H]2C(=O)N1CCOCC1 (some centres undefined) | . | . | . | / | . | . | / | /
